ERG-DNA inh = ERG Ets/DNA interaction inhibition. P11308. fluorescence polarization, His-ERG Ets domain / labelled DNA. Potency, µM (series often up to 76.9 µM), for inactives: top-dose FP activity, negative = inhibition, most hits filed as inhibitors. actives 0.028% (n = 370,000); active = well fitted inhibition curve with a large enough effect in the polarisation, with a control signal flat; inconclusive = small, poorly fitted or top-dose-only effect, or effect the other way, or a change in a side signal; inactive = no such curve, though single readings can be large or run the other way; the % refers to the polarisation;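 note: polarization taken with two DNA probes labelled with fluorescein and Texas red; % of control where 0% means no effect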
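His-tagged ERG Ets domain (1 uM in the protein solution; 300mM KCl, 50mM Tris-HCl, 1mM EDTA, 1mM DTT, pH 7.5) received compound, then a probe mix of 5 nM fluorescein-DNA and 100nM Texas-615-DNA. Fluorescence polarization was read for both dyes.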
BLM inh = Bloom syndrome helicase (human) inhibition; P54132; recombinant BLM DNA unwinding, fluorescence dequenching; Potency, µM (titrated, usually from 56.1 µM), without a hit: top-dose activity change, negative = inhibition, most hits filed as inhibitors; actives 0.2% (n = 350,000); AID 2528;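 note: plate controls were vehicle for no effect and no enzyme for full effect; nearly all actives have a fitted effect of over 35% in size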
WRN helicase inh = WRN helicase (human) inhibition; WRN helicase unwinding, fluorescent forked duplex, kinetic; Q14191; actives 0.46% (n = 360,000); Potency, µM (series often up to 114 µM), for the others: top-dose activity change, negative = inhibition, usual class: inhibitors; note: % is set by controls: 0 for no effect and ±100 for the full control effect; nearly all actives have a fitted effect of over 55% in size
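Primary qHTS, 1536-well format. 20 nM WRN + compound, 15 min RT; start with 100 nM forked fluorophore/quencher duplex, 2 mM ATP (final); kinetic read ex 525/em 598 nm.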
RECQ1 inh = inhibitors of human RECQ1 DNA helicase; RECQ1 DNA unwinding, red fluorescence kinetic read; actives 0.54% (n = 240,000); Potency, µM (series often up to 57.3 µM), inactives show at the highest dose activity, negative = inhibition, most hits filed as inhibitors; AID 2549;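 note: plate controls were vehicle for no effect and no enzyme for full effect; nearly all actives have a fitted effect of over 30% in size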
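50 nM RECQ1T1 preincubated 15 min with compound in Tris pH 8.0 buffer with MgCl2, DTT, Tween-20 and 2.5 ug/ml poly(dI-dC); started with 200 nM TAMRA/BHQ-2 forked duplex and 2 mM ATP. Unwinding read as fluorescence (525/598 nm), two reads 2 h apart.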
GCN5L2 inh = GCN5L2 (KAT2A) acetyltransferase inhibition; GCN5L2 HAT assay, ThioGlo1 CoA-SH fluorescence; Potency, µM (titrated, usually from 58.9 µM), without a hit: at the top dose activity change, negative = inhibition, actives largely listed as inhibitors; actives 0.21% (n = 390,000); Q92830; note: % is set by controls: 0 for no effect and ±100 for the full control effect
Target sequence (Q92830 whole entry, looked up): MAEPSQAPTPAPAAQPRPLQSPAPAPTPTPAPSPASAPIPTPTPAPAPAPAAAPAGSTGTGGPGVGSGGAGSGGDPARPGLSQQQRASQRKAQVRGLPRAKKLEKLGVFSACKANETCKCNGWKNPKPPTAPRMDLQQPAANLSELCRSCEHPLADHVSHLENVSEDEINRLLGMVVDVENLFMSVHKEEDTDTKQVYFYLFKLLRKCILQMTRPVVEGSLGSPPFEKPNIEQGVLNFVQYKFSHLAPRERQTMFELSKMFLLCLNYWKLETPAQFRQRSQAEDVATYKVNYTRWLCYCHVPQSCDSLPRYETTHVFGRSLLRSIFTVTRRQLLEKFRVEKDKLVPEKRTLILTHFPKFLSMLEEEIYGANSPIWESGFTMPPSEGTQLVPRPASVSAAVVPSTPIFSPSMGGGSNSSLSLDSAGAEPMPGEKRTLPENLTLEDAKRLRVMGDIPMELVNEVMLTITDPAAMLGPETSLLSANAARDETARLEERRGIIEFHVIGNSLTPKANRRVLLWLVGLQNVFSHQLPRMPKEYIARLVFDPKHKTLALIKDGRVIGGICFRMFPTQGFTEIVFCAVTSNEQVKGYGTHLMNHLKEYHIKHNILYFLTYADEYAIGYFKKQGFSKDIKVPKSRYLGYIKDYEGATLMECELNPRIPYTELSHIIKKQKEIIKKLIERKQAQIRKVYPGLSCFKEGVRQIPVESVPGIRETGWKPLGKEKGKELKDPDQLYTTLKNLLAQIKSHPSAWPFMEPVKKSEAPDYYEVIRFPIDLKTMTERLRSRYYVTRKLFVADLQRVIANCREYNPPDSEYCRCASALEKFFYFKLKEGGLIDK
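Free CoA generated was detected with ThioGlo1 (50uM) fluorescence at Ex340nm/Em540nm, read immediately and after 20 min at room temperature. Enzyme, 20 nM in HEPES pH 7.5 buffer, saw compounds 15 min before adding 75uM H3(1-25) peptide and 70uM acetyl-CoA.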
APEX1 inh = inhibitors of human APE1 endonuclease. actives 0.35% (n = 350,000). P27695. Potency, µM (series often up to 65.8 µM), without a hit: at the top dose activity change, negative = inhibition, most hits filed as inhibitors. recombinant APE1, TAMRA/BHQ-2 abasic DNA cleavage fluorescence;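 note: plate controls were vehicle for no effect and reference inhibitor for full effect; nearly all actives have a fitted effect of over 55% in size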
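Endonuclease cleavage of a quenched abasic-site DNA duplex (50 nM) by APE1 (0.75 nM) was tracked by TAMRA dequenching. Compounds were preincubated with enzyme 15 min at room temperature; data normalized to buffer-only and DMSO wells plus NSC13755 control.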
The depositor's hits bear a star; i = inactive; ? = inconclusive; . = no result given; ! = repeats disagree; [ ] = remark or other dose. Hits are enriched below; roughly 0.88% of the tested compounds scored in any of these assays. Unless noted, calls come from the whole dose curve; as a rule, active = well fitted curve in the direction sought with a large enough effect; inconclusive = small, poorly fitted or top-dose-only effect, or another doubt; inactive = no such curve, though single readings can be large; an effect the other way counts as inactive or inconclusive. Potency is the fitted concentration of half-maximal effect.

SMILES | ERG-DNA inh | BLM inh | WRN helicase inh | RECQ1 inh | GCN5L2 inh | APEX1 inh
Cc1cc2cc(CNC(=O)COc3ccccc3)ccc2n1C | -23.1% | -0.3% | -6.5% | i | -3.8% | -2.4%
CCCCC(CC)CN=C(N)NC(N)=NCCCCCCN=C(N)NC(N)=NCC(CC)CCCC (centres undefined) | 19.5% | ? | 89.1µM* | 13.7% | -20.7% | -13.6%
C=CCOc1cccc(/C=C2\C(=O)N(Cc3ccc(C)cc3)C(C)=C2C(=O)OC)c1 | -9.4% | -7.3% | -9.2% | -4.5% | -4.8% | -1.4%
O=C(CCN1C(=O)/C(=C/c2ccc(Cl)cc2)SC1=S)Nc1cccc(C(=O)O)c1 | 61.8% | ? | 56.2µM* | . | -4.3% | ?
O=C(N/N=C/c1cc2ccccc2nc1Cl)/C(=C/c1cccs1)NC(=O)c1ccccc1 | -0.5% | ? | -11.2% | 25.1µM* | -3.2% | -7.6%
CC(=O)c1cccc(NC(=O)C2CCN(C(=O)c3cnn(-c4ccccc4)c3-n3cccc3)CC2)c1 | 0.2% | -1.3% | . | . | -1.6% | .
O=C(/C=C/c1ccc([N+](=O)[O-])cc1)Nc1cccc(C(=O)Nc2ccccc2C(=O)O)c1 | 8.1% | -11.4% | 31.6µM* | . | ? | ?
Cc1ccc(CSC2=Nc3ccccc3C3=NC(CCC(=O)NCc4ccco4)C(=O)N23)cc1 (centres undefined) | -4.0% | -7.6% | 0.8% | -13.4% | -1.8% | -2.7%
O=C(NCCCn1ccnc1)c1cc(-c2cccs2)on1 | 2.0% | 2.6% | 4.3% | i | 2.24µM* | 18.6%
CC1(c2ccccc2)NC(=O)N(CC(=O)NCCC2=CCCCC2)C1=O (centres undefined) | -1.2% | -1.3% | -2.1% | -5.7% | 28.2µM* | -3.8%
O=c1nc2s/c(=C\c3ccc(-c4ccccc4[N+](=O)[O-])o3)c(=O)n2nc1-c1ccccc1 | -14.1% | ? | 14.1µM* | -10.1% | ? | 11.8%
O=S(=O)(c1ccc(-c2cc(C(F)(F)F)on2)s1)N1CCN(c2cccc(Cl)c2)CC1 | 1.8% | 0.0% | . | . | 31.8% | .
CCOC(=O)N1CCN(Cc2nc3cc(NC(=O)c4ccc(F)cc4)ccc3n2C(C)C)CC1 | -3.2% | -6.7% | . | . | -8.0% | .
CC(=O)c1cc2c(cc1N/C(=N/S(=O)(=O)c1ccc(C)cc1)c1ccc(F)cc1)OCO2 | 6.8% | -2.3% | . | . | -1.0% | .
Cc1cccc(N2CCN(C(=O)c3ccc4c(c3)NC(=O)C(CSCc3cccc(F)c3)N4)CC2C)c1 (centres undefined) | 21.3% | -6.3% | 3.9% | . | 14.1µM* | -6.0%
O=S(=O)(O)c1ccc(O)cc1 | . | -10.8% | . | . | -10.2% | .
Oc1cc2c(cc1O)[C@H]1c3ccc(O)c(O)c3OC[C@@]1(O)C2 | -15.5% | -3.1% | 44.7µM* | -18.4% | ? | ?
Cc1c2oc3c(C)ccc(C(=O)NC4C(=O)NC(C(C)C)C(=O)N5CCCC5C(=O)N(C)CC(=O)N(C)C(C(C)C)C(=O)OC4C)c3nc-2c(C(=O)NC2C(=O)NC(C(C)C)C(=O)N3CCCC3C(=O)N(C)CC(=O)N(C)C(C(C)C)C(=O)OC2C)c(N)c1=O (centres undefined) | . | . | . | 3.16µM* | -1.8% | 12.6µM*
CCOC(=O)C[n+]1c(C)sc2ccc(OC)cc21 | 13.2% | 1.2% | 50.1µM* | i | -12.8% | 0.9%
COc1ccc(OCC(O)CN2C(=O)c3ccccc3C2=O)cc1 (centres undefined) | 12.6µM* | -2.1% | 1.4% | . | -10.6% | 20.0%
CC(C)NC(=O)C1CCN(C(=O)N2CC(C)Oc3ccccc32)CC1 (centres undefined) | -3.3% | 0.7% | . | . | -5.7% | .
O=C(O)c1ccc(CSc2nnc(-c3cccc(S(=O)(=O)NC4CCCC4)c3)n2-c2ccc(F)cc2)cc1 | . | . | . | . | . | 61.4%
Cc1c(C(=O)N2CCCCC2C)sc2ncnc(N3CCc4ccccc4C3)c12 (centres undefined) | -11.4% | -12.9% | -5.9% | -13.4% | -15.8% | 2.7%
O=S(=O)(c1ccc(N2CCOCC2)c(Cl)c1)N1CCOCC1 | -4.3% | 1.8% | 1.3% | . | -1.6% | 47.3%
Cc1cc(SCC(=O)N/N=C/c2ccc(O)cc2O)nc2ccccc12 | -4.7% | -6.5% | -8.9% | . | -8.3% | 32.8%
SMILES | ERG-DNA inh | BLM inh | WRN helicase inh | RECQ1 inh | GCN5L2 inh | APEX1 inh
Nc1c(C(=O)N2CCOCC2)sc(=S)n1-c1ccccc1 | 2.4% | -5.9% | -1.2% | -9.7% | -23.5% | 1.4%
CC(=O)c1ccc2c(c1)C1C=CCC1C(C(=O)O)N2 (centres undefined) | 17.6% | -8.2% | 14.1µM* | i | ? | ?
Cc1ccc(/C=C/C(=O)Nc2ccc(S(=O)(=O)Nc3onc(C)c3C)cc2)cc1 | 28.2µM* | 2.2% | -15.7% | . | -4.7% | 33.8%
COc1cc2c(cc1OC)C(=O)C(Br)CC2 (centres undefined) | . | . | 50.1µM* | . | . | .
COc1ccc(S(=O)(=O)N(C(=O)c2ccco2)c2cc3sc(=O)oc3c3ccccc23)cc1 | -9.5% | -2.9% | 44.7µM* | -1.6% | ? | 0.1%
O=C1SCCN1N=Cc1ccc([N+](=O)[O-])o1 | -2.8% | . | 1.2% | . | . | .
C#CCOCCOCCOCCNc1nc(N2CCN(C(=O)CCCCCCCCCCNC(=O)[C@H]([C@@H](C)CC)n3cc(CCCCCN)nn3)CC2)nc(N2CCN(C(=O)CCCCCCCCCCNC(=O)[C@@H]([C@H](C)O)n3cc(C)nn3)CC2)n1 | 6.9% | . | 56.2µM* | . | -8.1% | -98.3%
O=C(O)CCc1ccc(-c2cccs2)n1CCC(=O)O | 1.8% | -2.7% | -3.5%[57.1 µM] | -8.7% | 2.2% | 14.1µM*
CCO[C@@H]1O[C@H](C(COCc2ccccc2)OCc2ccccc2)[C@H](OCc2ccccc2)[C@H]1O (some centres undefined) | . | . | . | . | . | 0.1%[21 µM]
Cc1cccc(NC(=O)N(C)Cc2cccs2)c1 | 0.2% | -4.9% | 3.1% | i | 31.6µM* | -1.1%
Cc1cccn2c(=O)c3cc(C#N)c(=NC(=O)c4ccccc4)n(Cc4ccco4)c3nc12 | ? | . | 50.1µM*! | . | . | .
COC(=O)c1ccccc1NC(=O)c1cc(-c2cccs2)on1 | -8.1% | -0.1% | -4.5% | i | 3.16µM* | 17.7%
CC(C)(C)OC(=O)N1CCC(c2c(C(=O)O)cnn2-c2ccc(F)cc2F)CC1 | 3.6% | 1.2% | . | . | -0.8% | .
COc1cc(/C=C/C=C2/CC/C(=C/C=C/c3ccc(O)c(OC)c3)C2=O)ccc1O | 90.1% | . | 39.8µM* | . | . | .
COc1ccc([N+](=O)[O-])cc1NC(=O)Nc1ccc(OC)c(OC)c1 | -4.1% | 31.6µM* | ? | i | 16.6% | 3.1%
CN(C)c1ccc(C=c2c3cc(O)ccc3n3c2cc(-c2ccccc2)[n+]3C)cc1 | 78.0% | . | 17.8µM* | . | . | .
Cn1c(=O)[nH]c(=O)c2c1nc(Br)n2CCCc1ccccc1 | . | -0.2% | . | ? | 1.8% | -2.5%
COc1ccc(C(=O)NC(=S)Nc2ccc(N3CCCC3)cc2)cc1 | -2.9% | -1.7% | 12.7% | -9.4% | 1.5% | -0.9%
C=Cc1ccc(S(=O)(=O)O)cc1 | . | -4.1% | . | -16.8% | 4.2% | 14.1µM*
Cc1ccc(NC(=O)C2=C(c3ccccc3)S(=O)(=O)CCS2(=O)=O)cc1 | -9.8% | -0.8% | 22.4µM* | -22.3% | ? | -4.4%
CC(=O)N[C@@H](C=O)[C@H](O)[C@H](O)[C@@H](O)CO | . | . | . | . | . | 18.9%
O=c1c2c([nH]c3ccccc13)C(=C1CCCC1)CC2 | 5.3% | ? | 50.1µM* | ? | -13.5% | ?

Source: PubChem BioAssay
